Assay outcomes: PubChem, Sanford-Burnham Center for Chemical Genomics
A selection follows.
TNAP pNPP inh: blocks human TNAP p-nitrophenol release; 21,000 tested, under 10 active; inhibition, % at 20 µM; purified TNAP, pNPP hydrolysis, absorbance 405 nm; AID 615
Target sequence (P05186 whole entry, looked up): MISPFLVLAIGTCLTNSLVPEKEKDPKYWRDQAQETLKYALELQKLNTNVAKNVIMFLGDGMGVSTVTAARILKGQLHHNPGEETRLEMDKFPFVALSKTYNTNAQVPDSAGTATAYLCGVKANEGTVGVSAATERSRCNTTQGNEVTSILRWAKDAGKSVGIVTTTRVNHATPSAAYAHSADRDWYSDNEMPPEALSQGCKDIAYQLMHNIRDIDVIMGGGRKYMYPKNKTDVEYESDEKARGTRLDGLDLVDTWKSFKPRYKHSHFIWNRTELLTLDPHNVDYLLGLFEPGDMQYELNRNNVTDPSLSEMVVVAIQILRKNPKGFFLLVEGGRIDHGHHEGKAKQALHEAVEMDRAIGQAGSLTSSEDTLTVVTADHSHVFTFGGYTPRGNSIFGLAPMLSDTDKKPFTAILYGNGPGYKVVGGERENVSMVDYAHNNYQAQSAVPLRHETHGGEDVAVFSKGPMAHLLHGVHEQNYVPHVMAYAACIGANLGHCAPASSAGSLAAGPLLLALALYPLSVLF
TNAP inh Pi: inhibitors of human tissue-nonspecific alkaline phosphatase; P05186; inhibition, % at 20 µM; purified TNAP, pNPP, malachite green phosphate absorbance; 21,000 tested, under 10 active
Of the large screens only hits and unclear results are named; the others gave an inactive call.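 The calls were made as follows: active = inhibition above 50% at the 20 µM single-dose screen; inactive = the rest.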

CCCn1c(C)nc2c(c1=O)c1nc3ccccc3nc1n2-c1ccc2c(c1)OCCO2	none
Cc1cccc(-n2c(CCCN3C(=O)c4ccccc4C3=O)nc3ccccc3c2=O)n1	none
CCCSc1nc(C)c(CC(=O)O)c(=O)[nH]1	none
COc1ccc2c3c(cccc13)NN=C2C	none
CN(C)CCCN1C(=O)C(=O)/C(=C(/O)c2ccc(S(=O)(=O)N(C)C)cc2)C1c1ccncc1 (configuration not stated)	none
O=C(CS(=O)CC(=O)N(CC(=O)NC1CCCC1)C1CCCC1)Nc1ccc(F)cc1 (configuration not stated)	none
CN(C)S(=O)(=O)c1cccc(-c2nnc(SCc3ccc4c(c3)OCCO4)o2)c1	none
CCCCCCC(=O)N1CCC(c2nc3c(nnn3Cc3ccccc3Cl)c(=O)[nH]2)CC1	none
COC(=O)c1ccc(OC(=O)C2CC(=O)N(c3ccc(C)cc3C)C2)cc1 (configuration not stated)	none
CC1CC(C)CN(Cc2nc(N)nc(Nc3ccc4ccccc4c3)n2)C1 (configuration not stated)	none
COCCCn1c(C2CCCCC2)nc2oc3cc(OC)ccc3c(=O)c2c1=O	none
Cc1cc(Cn2ccnc2)c(C)cc1Cn1ccnc1	none
Nc1c(C(=O)NC2CCCC2)c2nc3ccccc3nc2n1/N=C/c1cccnc1	none
Clc1cccc(Cl)c1COc1ccccn1	none
CC(C)CC(C(=O)Nc1oc(-c2ccco2)c(-c2ccco2)c1C#N)N1C(=O)c2ccccc2C1=O (configuration not stated)	none
C=CCn1c(NC(=O)c2ccccc2)c(C#N)c2nc3ccccc3nc21	none
COc1cc(Cl)c(C)cc1NC(=O)CSc1nnc(-c2ccccn2)n1Cc1ccco1	none
CC(=O)/C=C(\C)NCCNc1c(F)c(F)c(CO)c(F)c1F	none
Cn1c(=O)n(Cc2ccc(F)cc2)c(=O)c2c1nc1n2CCCN1C1CCCCC1	none
Cc1ccc(C)c(S(=O)(=O)N2CCN(CC(=O)NC(=O)NCc3ccccc3)CC2)c1	none
CC1CCN(C(=O)CSc2nnc(CN3CCOCC3)n2-c2ccccc2)CC1	none
CCOC(=O)C1(C)NC(c2ccc(OC)cc2OC)C2C(=O)N(c3cccc(OC)c3)C(=O)C21 (configuration not stated)	none
O=C(CCN1CCc2ccccc2CC1)c1ccc2c(c1)OCCO2	none
COc1cccc(/C=N/n2c(C)c3c(C)nnc(C)c3c2C)c1O	none
c1cncc(-c2nc(Oc3ccc(-c4nnco4)cc3)c3c4c(sc3n2)CCCC4)c1	none
Cc1ccc(Nc2nc(N)nc(CN3CCN(C(=O)c4ccco4)CC3)n2)cc1Cl	none
O=C(O)C1C2C=CC(C2)C1C(=O)NC1CCS(=O)(=O)C1 (configuration not stated)	none
O=C(O)CSc1nnc(-c2ccncc2)n1C1CCCCC1	none
C=CCOn1c(=O)c(=O)n(OCc2ccccc2)c2ccccc21	none
O=C(CN1C(=O)c2ccccc2C1=O)OCN1C(=O)c2ccccc2C1=O	none
COCCn1c(SCC(=O)c2ccc(Cl)cc2)nnc1C(C)C	none
O=C(N1CCN(c2ccccn2)CC1)N1c2ccccc2Sc2ccccc21	none
CC(C)N=c1cc2n(-c3ccc(Cl)cc3)c3ccccc3nc-2cc1Nc1ccc(Cl)cc1	none
COC(=O)c1ccc(OCCn2cnc3ccccc3c2=O)cc1	none
Oc1ccccc1C1=Nc2ncnn2C(c2ccc(F)cc2)C1 (configuration not stated)	none
CCc1cc2c(C)cc(=O)oc2cc1OC(=O)C1CCCN1C(=O)OC(C)(C)C (configuration not stated)	none
CC(C)c1ccc(-c2nnn(Cc3nc4ccccc4s3)n2)cc1	none
CN(C)c1ccc(-c2nn3c(C4CCCCC4)nnc3s2)cc1	none
CC(=O)Nc1cccc(Oc2cc(C#N)c(C#N)cc2N2CCCCCC2)c1	none
O=S(=O)(NC1CCCC1)c1cccc(S(=O)(=O)N2CCC(n3nnc4ccccc43)CC2)c1	none
CCc1nc(N)c(C#N)c(-c2ccccc2OC)c1C	none
COc1cc(C(=O)OCC(=O)Nc2c(F)c(F)c(F)c(F)c2F)cc(OC)c1OC	none
Cn1nnnc1SCCOc1ccc(C#N)cc1	none
COC(=O)c1c(C)[nH]c(C(=O)C(C)Sc2nnc(-c3cc(OC)c(OC)c(OC)c3)o2)c1C (configuration not stated)	none
Cc1ccc(C2CC(C(F)(F)F)n3nc(C(=O)NCC4CCCO4)cc3N2)cc1 (configuration not stated)	none
O=C(NCc1ccccc1)N(Cc1nc2ccccc2c(=O)[nH]1)C1CCCC1	none
CCn1c(SC(=O)NC2CCCCC2)nnc1-c1cccs1	none
N#CCSc1nc2scc(-c3cccs3)c2c(=O)n1CCc1ccccc1	none
CCn1c2ccccc2c2nnc(SCCCn3c(=O)[nH]c4ccccc43)nc21	none
C1CNCCNCCNCCN1	none
CC1=CC(C)(C)N=C(Nc2ccc(C)cc2)S1	none
CC(C)/C=C1\CCCCC1N(C)C(=O)NC(C)C (configuration not stated)	none
O=C(Nc1ccc(O)cc1)c1ccc(C(=O)c2ccccc2)o1	none
CCc1ccc(OCc2nnc(SCCN3CCOCC3)n2C)cc1	none
CCCCOc1[nH]c2nc(-c3ccco3)n(Cc3ccco3)c(=N)c2c1C#N	none
